Legend:
Details in all cases: concentration: 1 μM, replicates: in singlicate; n = 1
[1] = tested on: T1, IKK-alpha
T1 construct: gene CHUK

[2] = tested on: T2, IKK-beta
T2 construct: gene IKBKB

[3] = tested on: T3, IKK-epsilon
T3 construct: gene IKBKE

[4] = tested on: INSRR
[5] = tested on: INSR
[6] = tested on: IRAK1
[7] = tested on: IRAK3
[8] = tested on: IRAK4
[9] = tested on: ITK
[10] = tested on: JAK1(JH1domain-catalytic)
[11] = tested on: JAK1(JH2domain-pseudokinase)
[12] = tested on: JAK2(JH1domain-catalytic)
[13] = tested on: JAK3(JH1domain-catalytic)
[14] = tested on: T4, JNK1
T4 construct: gene MAPK8

[15] = tested on: T5, JNK2
T5 construct: gene MAPK9

[16] = tested on: T6, JNK3
T6 construct: gene MAPK10

[17] = tested on: KIT-autoinhibited
[18] = tested on: KIT
[19] = tested on: LATS1
[20] = tested on: LATS2
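Also: KINOMEscan kinase panel screen.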

SMILES	%Inh [1] [%]	%Inh [2] [%]	%Inh [3] [%]	%Inh [4] [%]	%Inh [5] [%]	%Inh [6] [%]	%Inh [7] [%]	%Inh [8] [%]	%Inh [9] [%]	%Inh [10] [%]	%Inh [11] [%]	%Inh [12] [%]	%Inh [13] [%]	%Inh [14] [%]	%Inh [15] [%]	%Inh [16] [%]	%Inh [17] [%]	%Inh [18] [%]	%Inh [19] [%]	%Inh [20] [%]
CN1CCN(CCCNc2nccc(-c3c(-c4ccc(F)cc4)nn4cc(C(F)(F)F)ccc34)n2)CC1 [GW621581]	35	23	0	0	0	0	0	7	0	0	0	32	0	58	91.7	91.9	0	7	0	0
Cl.Cl.NCC(NCc1ccc(-c2ccnc3[nH]ccc23)s1)c1ccccc1 (centres unmarked) [GSK1321565]	68	74	39	0	0	71	20	7	13	29	0	96.9	100	24	14	4	0	25	62	95
O=c1[nH]cc(-c2ccc(N3CCOCC3)cc2)c2sc(-c3cn[nH]c3)cc12 [GSK2276055]	0	11	34	0	24	0	0	9	0	24	77	100	39	24	14	10	22	76	0	62
Cn1cc(-c2[nH]c3cc(NC(=O)[C@H](N)C4CCCCC4)cc4c3c2C=NNC4=O)cn1	15	10	73	4	0	77	20	93.3	34	61	100	98.7	99.5	0	0	0	28	99.9	90.4	100
Cl.Cl.NCC(C(=O)Nc1cc(Br)c(-c2ccnc3[nH]ccc23)s1)c1ccccc1 (centres unmarked) [GSK1269851]	44	34	0	0	0	81	34	26	12	2	0	78	100	15	7	0	2	12	62	80
COc1cccc(-c2ccc3c(NC(=O)C4CC4)n[nH]c3n2)c1 [SB-710903]	50	26	52	0	0	57	0	27	6	9	0	17	0	29	14	5	0	15	9	10
COc1ccc(Nc2nccc(NCCNC(=O)c3cc4ccccc4s3)n2)cc1 [GSK1379896]	0	0	0	0	0	0	0	0	8	5	0	23	0	6	27	6	0	5	0	0
COc1ccc(-c2coc3ccc(-c4nnc(SCc5ccc(OC)c(C(F)(F)F)c5)o4)cc23)cc1	25	6	22	0	25	10	4	14	25	0	32	22	0	0	0	0	7	20	25	0
CC(C)(C)c1ccc2nccc(Nc3cccc(O)c3)c2c1 [GW856795]	31	0	0	0	0	0	0	0	19	0	0	36	35	32	23	15	9	26	10	0
COc1cccc(C2=C(Nc3ccc(Cl)c(C(=O)O)c3)C(=O)NC2=O)c1 [SB-390769]	100	100	91.1	8	100	48	0	31	14	100	0	100	81	52	64	45	0	6	18	100
